# Measured values taken from PubChem BioAssay.
# Tested on: not listed separately
# Experiment: probe aLefty2 binding to arrayed compounds – biochemical, biotinylated probe, 635/667 nm fluorescence, primary screen (AID 1094);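 further: score merges spot fluorescence near 667 nm with spot signal-to-noise ratio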
# Details: small-molecule microarray, higher = more signal
row,SMILES,composite z-score
1,CCOC(=O)C1=C[C@@H](C(C)(C)C)N(S(=O)(=O)c2ccc(C)cc2)[C@H]1c1cccc(Cl)c1,0.195
2,C=C[C@H](C)[C@H](OC(=O)Nc1ccc(OC)cc1)c1ccc(OCCO)cc1,-0.129
3,C[C@]1(C(=O)O)c2ccccc2C(=O)N(Cc2ccc(OC(F)(F)F)cc2)[C@H]1c1ccc(CO)cc1,0.122

# Tested on: Noggin (protein binding on small-molecule microarray)
# Experiment: small molecules binding Noggin protein – biochemical, 635/667 nm fluorescence, primary screen (AID 1095);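 further: score merges 667 nm feature fluorescence with signal to noise over triplicate slides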
# Details: 635 nm fluorescence, higher = more signal
row,SMILES,composite z-score
1,COc1cc(NN2C(C(O)c3ccc(I)cc3)C=CC3C(=O)N(c4ccccc4)C(=O)C32)cc(OC)c1OC (configuration not stated),0.218
2,CN(C)CCCC[C@@H]1NC(=O)[C@@H]2C[C@H](C(=O)O)[C@H](c3cccc(OCCO)c3)N2C1=O,-0.0355
3,CN1C(=O)C2C=CC(C(O)c3cc(C(F)(F)F)cc(C(F)(F)F)c3)N(Nc3ccccc3)C2C1=O (configuration not stated),0.325
4,C=C(/C(=C/C[C@H](OC(=O)c1ccncc1)c1ccccc1OCCO)c1cnc2ccccc2c1)C(C)C,1.13
5,COC(=O)[C@@]1(Cc2ccccc2CN=[N+]=[N-])N=C(c2ccc(OCCCO)cc2)O[C@H]1c1ccccc1,0.151
6,C=CCC(OC(C)=O)[C@@H]1[C@@H](N(Cc2cccc3ccccc23)C(=O)c2ccc(-c3ccccc3)cc2)c2cc(OCCCO)ccc2N1C(=O)c1ccc(-c2ccccc2)cc1 (some centres not stated),-0.63
7,COC(=O)[C@@]1(Cc2ccc(F)cc2)[C@H]2c3cc(C(=O)N(C)C)n(Cc4c(CO)[nH]cc(C)c4=O)c3C[C@H]2CN1C(=O)c1ccccc1,-0.115
8,CN(C)C(=O)[C@]1(CCS(=O)(=O)c2ccccc2)N=C(c2ccc(OCCCO)cc2)O[C@@H]1c1ccccc1,0.577
9,CC(C)OC(=O)CC(=O)CC(O)c1ccc([N+](=O)[O-])cc1 (configuration not stated),-0.0624
